# Measurements from the supplement of paper PMC10849652.
# Of roughly 7,900 targets only a part is listed; those with a hit were picked by preference. About 0.6% of all pairs of compound and target were hits. A number with no mark means an inactive call.
# Key:
# Experiment in all cases: log2 fold change, soluble protein after heating vs DMSO (PISA); higher = thermal stabilisation; K562 cells, 10 uM, 30 min; active = over 0.2 and 3.5 SD of the protein, either way, in both replicates (recomputed)
# [1] = compound: COC1=CC=C(C=C1)CN2C=CC3=C2C=C(C=C3)C(=O)NO
# In short: (§1)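 Thermal stability values are relative to control samples and come from duplicates. They are expressed as log2 fold changes. For measurement, K562 cells (2×10^6 cells/mL) received 10 μM compound for 30 min, and aliquots were heated for 3 min over 48°C-58°C, pooled, and extracted at 4°C in PBS with 0.5% NP-40. Soluble protein, the supernatant after 21,000xg for 90 min, was quantified by TMTpro 16plex LC-MS/MS with equalised channel sums.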
# filanesib = compound: CON(C)C(=O)N1N=C(c2cc(F)ccc2F)S[C@@]1(CCCN)c1ccccc1 [filanesib]
# In short: as §1
# zotarolimus = compound: CO[C@H]1C[C@@H]2CC[C@@H](C)[C@@](O)(O2)C(=O)C(=O)N2CCCC[C@H]2C(=O)O[C@H]([C@H](C)C[C@@H]2CC[C@H](n3cnnn3)[C@H](OC)C2)CC(=O)[C@H](C)/C=C(\C)[C@@H](O)[C@@H](OC)C(=O)[C@H](C)C[C@H](C)/C=C/C=C/C=C/1C [zotarolimus]
# In short: as §1
# idasanutlin = compound: COc1cc(C(=O)O)ccc1NC(=O)[C@@H]1N[C@@H](CC(C)(C)C)[C@](C#N)(c2ccc(Cl)cc2F)[C@H]1c1cccc(Cl)c1F [idasanutlin]
# In short: as §1
# alisertib = compound: COc1cc(Nc2ncc3c(n2)-c2ccc(Cl)cc2C(c2c(F)cccc2OC)=NC3)ccc1C(=O)O [alisertib]
# In short: as §1
# [2] = compound: COc1cc2nc(-c3cc(F)ccc3O)nc(N[C@@H]3CNC[C@H]3C(C)(C)O)c2cc1OC
# In short: as §1
# gefitinib = compound: COc1cc2ncnc(Nc3ccc(F)c(Cl)c3)c2cc1OCCCN1CCOCC1 [gefitinib]
# In short: as §1
# [3] = compound: COc1cccc2cc(-c3nc([C@H]4CC[C@H](C(=O)O)CC4)n4ncnc(N)c34)[nH]c12
# In short: as §1
# lapatinib = compound: CS(=O)(=O)CCNCc1ccc(-c2ccc3ncnc(Nc4ccc(OCc5cccc(F)c5)c(Cl)c4)c3c2)o1 [lapatinib]
# In short: as §1
# pictilisib = compound: CS(=O)(=O)N1CCN(Cc2cc3nc(-c4cccc5[nH]ncc45)nc(N4CCOCC4)c3s2)CC1 [pictilisib]
# In short: as §1
# [4] = compound: CS(=O)(=O)c1ccc(-c2cnc(N)c(C(=O)Nc3ccccc3)n2)cc1
# In short: as §1
# crizotinib = compound: C[C@@H](Oc1cc(-c2cnn(C3CCNCC3)c2)cnc1N)c1c(Cl)ccc(F)c1Cl [crizotinib]
# In short: as §1
# [5] = compound: C[C@@H]1COCCN1C2=NC(=NC(=C2)C3(CC3)S(=O)(=O)C)C4=C5C=CNC5=CC=C4
# In short: as §1
# [6] = compound: C[C@H](C1=CC=C(C=C1)C(=O)NC2=C3C=CNC3=NC=C2)N
# In short: as §1
# duvelisib = compound: C[C@H](Nc1ncnc2nc[nH]c12)c1cc2cccc(Cl)c2c(=O)n1-c1ccccc1 [duvelisib]
# In short: as §1
# gandotinib = compound: Cc1cc(Nc2cc(CN3CCOCC3)c3nc(C)c(Cc4ccc(Cl)cc4F)n3n2)n[nH]1 [gandotinib]
# In short: as §1
# tozasertib = compound: Cc1cc(Nc2cc(N3CCN(C)CC3)nc(Sc3ccc(NC(=O)C4CC4)cc3)n2)n[nH]1 [tozasertib]
# In short: as §1
# [7] = compound: Cc1cc(SCc2sc(-c3ccc(C(F)(F)F)cc3)nc2C)ccc1OCC(=O)O
# In short: as §1
# doramapimod = compound: Cc1ccc(-n2nc(C(C)(C)C)cc2NC(=O)Nc2ccc(OCCN3CCOCC3)c3ccccc23)cc1 [doramapimod]
# In short: as §1
# ispinesib = compound: Cc1ccc(C(=O)N(CCCN)[C@@H](c2nc3cc(Cl)ccc3c(=O)n2Cc2ccccc2)C(C)C)cc1 [ispinesib]
# In short: as §1
# Chain of UniProt Q15796 (Q15796 whole entry, looked up): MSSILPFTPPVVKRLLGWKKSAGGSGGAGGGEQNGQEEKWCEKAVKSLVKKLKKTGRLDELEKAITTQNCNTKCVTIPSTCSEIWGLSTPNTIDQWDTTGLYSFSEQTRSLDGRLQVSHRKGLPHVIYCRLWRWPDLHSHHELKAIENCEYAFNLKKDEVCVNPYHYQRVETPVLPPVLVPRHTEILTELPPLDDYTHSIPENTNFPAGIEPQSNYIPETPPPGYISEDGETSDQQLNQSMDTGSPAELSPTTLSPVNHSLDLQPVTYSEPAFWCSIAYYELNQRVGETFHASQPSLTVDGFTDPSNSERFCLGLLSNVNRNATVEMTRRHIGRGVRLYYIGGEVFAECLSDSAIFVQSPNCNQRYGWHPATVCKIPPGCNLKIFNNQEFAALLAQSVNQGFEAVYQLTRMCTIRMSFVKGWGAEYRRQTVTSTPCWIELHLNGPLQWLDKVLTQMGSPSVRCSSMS
# Chain of UniProt O60264 (O60264 whole entry, looked up): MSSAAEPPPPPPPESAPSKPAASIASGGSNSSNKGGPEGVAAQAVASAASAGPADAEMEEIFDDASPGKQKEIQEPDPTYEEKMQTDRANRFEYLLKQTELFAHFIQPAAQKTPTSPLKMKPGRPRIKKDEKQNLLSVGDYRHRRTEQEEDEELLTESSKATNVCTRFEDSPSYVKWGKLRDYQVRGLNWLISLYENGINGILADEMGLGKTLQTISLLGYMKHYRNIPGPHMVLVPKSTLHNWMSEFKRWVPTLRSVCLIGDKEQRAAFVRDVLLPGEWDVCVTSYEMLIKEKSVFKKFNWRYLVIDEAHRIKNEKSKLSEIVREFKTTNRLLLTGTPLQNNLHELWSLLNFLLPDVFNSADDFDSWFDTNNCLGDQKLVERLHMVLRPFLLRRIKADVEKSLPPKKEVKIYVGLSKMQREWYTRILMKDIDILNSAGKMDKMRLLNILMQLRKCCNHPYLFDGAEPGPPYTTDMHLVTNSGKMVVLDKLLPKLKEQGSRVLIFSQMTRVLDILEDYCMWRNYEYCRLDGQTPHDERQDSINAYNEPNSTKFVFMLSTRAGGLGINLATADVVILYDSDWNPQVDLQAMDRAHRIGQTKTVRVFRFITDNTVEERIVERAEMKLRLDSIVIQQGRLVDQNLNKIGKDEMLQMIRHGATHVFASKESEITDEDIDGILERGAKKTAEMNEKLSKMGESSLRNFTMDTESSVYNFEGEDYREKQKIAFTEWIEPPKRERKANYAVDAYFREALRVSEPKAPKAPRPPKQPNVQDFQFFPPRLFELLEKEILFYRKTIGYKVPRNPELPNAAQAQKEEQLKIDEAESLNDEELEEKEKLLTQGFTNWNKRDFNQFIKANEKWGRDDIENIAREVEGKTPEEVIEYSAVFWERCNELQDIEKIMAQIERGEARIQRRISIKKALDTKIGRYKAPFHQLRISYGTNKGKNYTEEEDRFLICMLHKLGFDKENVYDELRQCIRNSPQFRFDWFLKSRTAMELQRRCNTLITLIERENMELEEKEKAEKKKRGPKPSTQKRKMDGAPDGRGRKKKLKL
# Chain of UniProt P84103 (P84103 whole entry, looked up): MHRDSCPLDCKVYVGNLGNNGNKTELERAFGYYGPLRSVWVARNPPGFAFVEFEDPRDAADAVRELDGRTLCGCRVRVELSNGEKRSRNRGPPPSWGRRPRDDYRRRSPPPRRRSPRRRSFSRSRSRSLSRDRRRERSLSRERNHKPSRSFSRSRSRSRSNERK
# Chain of UniProt Q9UP52 (Q9UP52 whole entry, looked up): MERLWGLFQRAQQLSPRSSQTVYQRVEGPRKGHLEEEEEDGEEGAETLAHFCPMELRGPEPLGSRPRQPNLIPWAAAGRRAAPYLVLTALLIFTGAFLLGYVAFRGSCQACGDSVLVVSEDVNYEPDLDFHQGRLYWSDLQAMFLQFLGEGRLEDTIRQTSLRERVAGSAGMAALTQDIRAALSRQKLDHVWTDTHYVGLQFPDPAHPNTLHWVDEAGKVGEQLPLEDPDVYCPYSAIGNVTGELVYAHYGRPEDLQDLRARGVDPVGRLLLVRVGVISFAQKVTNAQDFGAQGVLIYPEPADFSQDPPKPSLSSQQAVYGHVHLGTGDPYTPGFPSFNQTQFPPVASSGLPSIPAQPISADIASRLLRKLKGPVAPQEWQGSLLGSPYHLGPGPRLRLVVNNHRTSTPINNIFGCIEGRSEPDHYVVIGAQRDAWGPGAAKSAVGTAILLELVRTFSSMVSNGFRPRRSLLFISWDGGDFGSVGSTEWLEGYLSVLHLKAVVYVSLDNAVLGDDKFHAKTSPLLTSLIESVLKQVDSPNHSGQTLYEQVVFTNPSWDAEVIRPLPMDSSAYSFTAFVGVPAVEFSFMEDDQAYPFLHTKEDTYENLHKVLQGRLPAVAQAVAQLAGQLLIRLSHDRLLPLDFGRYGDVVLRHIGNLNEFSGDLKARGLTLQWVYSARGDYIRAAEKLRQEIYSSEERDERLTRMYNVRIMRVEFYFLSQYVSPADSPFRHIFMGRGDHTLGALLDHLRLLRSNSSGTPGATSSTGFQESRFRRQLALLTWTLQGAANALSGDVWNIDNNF
# Chain of UniProt Q13043 (Q13043 whole entry, looked up): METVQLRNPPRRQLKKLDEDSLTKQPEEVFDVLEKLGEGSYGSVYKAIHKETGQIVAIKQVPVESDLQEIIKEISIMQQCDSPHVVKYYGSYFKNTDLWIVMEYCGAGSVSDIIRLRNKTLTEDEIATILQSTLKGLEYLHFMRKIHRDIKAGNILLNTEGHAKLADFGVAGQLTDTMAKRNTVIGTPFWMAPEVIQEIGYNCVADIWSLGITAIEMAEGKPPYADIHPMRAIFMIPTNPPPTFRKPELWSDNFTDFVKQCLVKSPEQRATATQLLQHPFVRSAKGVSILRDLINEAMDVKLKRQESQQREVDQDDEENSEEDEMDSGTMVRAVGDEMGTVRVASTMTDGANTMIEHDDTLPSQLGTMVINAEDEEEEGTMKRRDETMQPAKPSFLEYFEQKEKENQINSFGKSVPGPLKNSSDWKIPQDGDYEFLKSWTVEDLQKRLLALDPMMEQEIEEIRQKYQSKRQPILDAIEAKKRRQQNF
# Chain of UniProt Q15833 (Q15833 whole entry, looked up): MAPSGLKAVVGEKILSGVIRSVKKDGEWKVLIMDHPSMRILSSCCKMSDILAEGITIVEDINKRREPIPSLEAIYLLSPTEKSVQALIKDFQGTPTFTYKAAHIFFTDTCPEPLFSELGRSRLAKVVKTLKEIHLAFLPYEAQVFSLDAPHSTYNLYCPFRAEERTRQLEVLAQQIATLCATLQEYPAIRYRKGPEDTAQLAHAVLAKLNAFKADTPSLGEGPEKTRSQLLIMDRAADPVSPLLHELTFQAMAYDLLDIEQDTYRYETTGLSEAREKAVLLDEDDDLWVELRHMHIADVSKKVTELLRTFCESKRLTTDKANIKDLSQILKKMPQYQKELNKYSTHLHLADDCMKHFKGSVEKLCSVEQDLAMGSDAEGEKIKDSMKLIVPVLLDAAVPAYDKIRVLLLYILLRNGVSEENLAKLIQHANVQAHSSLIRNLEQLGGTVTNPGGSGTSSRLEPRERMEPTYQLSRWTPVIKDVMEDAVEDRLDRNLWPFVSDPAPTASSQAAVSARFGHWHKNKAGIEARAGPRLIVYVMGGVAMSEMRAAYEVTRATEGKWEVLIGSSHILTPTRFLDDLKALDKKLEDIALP
# Chain of UniProt P40763 (P40763 whole entry, looked up): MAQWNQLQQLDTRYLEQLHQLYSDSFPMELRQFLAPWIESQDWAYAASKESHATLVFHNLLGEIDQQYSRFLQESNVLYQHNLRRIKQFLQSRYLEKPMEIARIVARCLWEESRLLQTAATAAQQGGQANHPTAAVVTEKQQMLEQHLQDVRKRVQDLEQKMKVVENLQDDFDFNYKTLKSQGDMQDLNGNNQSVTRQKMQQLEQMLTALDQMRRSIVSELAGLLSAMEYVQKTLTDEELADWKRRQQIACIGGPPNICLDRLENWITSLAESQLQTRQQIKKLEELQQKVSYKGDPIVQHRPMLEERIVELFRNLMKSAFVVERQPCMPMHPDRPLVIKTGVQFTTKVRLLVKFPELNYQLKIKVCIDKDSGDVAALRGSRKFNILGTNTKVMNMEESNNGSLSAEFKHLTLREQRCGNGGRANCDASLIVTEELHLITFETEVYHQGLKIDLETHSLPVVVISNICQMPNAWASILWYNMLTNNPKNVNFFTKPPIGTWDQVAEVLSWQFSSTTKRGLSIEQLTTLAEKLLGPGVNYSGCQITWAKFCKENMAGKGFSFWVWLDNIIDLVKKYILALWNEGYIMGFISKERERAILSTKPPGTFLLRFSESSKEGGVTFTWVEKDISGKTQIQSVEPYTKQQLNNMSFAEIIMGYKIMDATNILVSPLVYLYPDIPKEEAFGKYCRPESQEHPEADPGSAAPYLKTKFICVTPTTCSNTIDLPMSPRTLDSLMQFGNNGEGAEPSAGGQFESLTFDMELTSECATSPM
# Chain of UniProt P51687 (P51687 whole entry, looked up): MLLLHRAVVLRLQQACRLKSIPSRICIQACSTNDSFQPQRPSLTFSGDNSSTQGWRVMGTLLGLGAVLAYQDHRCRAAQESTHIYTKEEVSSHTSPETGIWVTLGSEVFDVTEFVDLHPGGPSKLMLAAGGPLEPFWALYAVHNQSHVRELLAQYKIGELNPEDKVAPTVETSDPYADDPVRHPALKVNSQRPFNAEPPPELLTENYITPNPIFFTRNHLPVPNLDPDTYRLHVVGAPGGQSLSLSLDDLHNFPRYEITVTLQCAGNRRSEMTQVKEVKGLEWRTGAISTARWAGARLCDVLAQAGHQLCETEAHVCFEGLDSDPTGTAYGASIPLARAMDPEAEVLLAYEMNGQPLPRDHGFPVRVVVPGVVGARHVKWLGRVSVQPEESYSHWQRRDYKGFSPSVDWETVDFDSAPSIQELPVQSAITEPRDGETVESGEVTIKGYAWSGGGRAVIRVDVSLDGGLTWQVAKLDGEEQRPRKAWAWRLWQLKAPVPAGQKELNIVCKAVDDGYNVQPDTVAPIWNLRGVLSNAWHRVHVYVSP
Target,log2 fold change [1],log2 fold change (filanesib),log2 fold change (zotarolimus),log2 fold change (idasanutlin),log2 fold change (alisertib),log2 fold change [2],log2 fold change (gefitinib),log2 fold change [3],log2 fold change (lapatinib),log2 fold change (pictilisib),log2 fold change [4],log2 fold change (crizotinib),log2 fold change [5],log2 fold change [6],log2 fold change (duvelisib),log2 fold change (gandotinib),log2 fold change (tozasertib),log2 fold change [7],log2 fold change (doramapimod),log2 fold change (ispinesib)
SRSF3 (UniProt P84103),-0.226,0.193,-0.054,0.217,-0.101,-0.011,-0.026,-0.009,-0.006,-0.018,-0.081,0.061,-0.27,0.128,-0.081,0.247,-0.027,-0.024,-0.019,-0.095
TM9SF2 (UniProt Q99805),-0.06,-0.073,0.043,-0.103,-0.01,-0.061,0.009,0.007,0.011,0.085,0.056,-0.754 (active),-0.017,-0.049,0.064,0.008,0.028,0,0.007,-0.089
SMAD2 (UniProt Q15796),-0.011,0.091,0.043,0,0.032,-0.016,0.117,-0.032,0.043,0.102,0.132,0.255,-0.015,0.012,0.038,0.045,0.086,0.071,-0.04,-0.019
SUOX (UniProt P51687),-0.321,-0.014,0.02,0.013,-0.014,0.088,0.007,0.022,-0.088,0.158,0.016,0.076,0.098,0.001,-0.026,0.063,0.003,-0.075,-0.338,-0.034
SUPT5H (UniProt O00267),0.02,-0.005,0.042,-0.062,-0.003,0.058,0.028,0.027,-0.006,0.05,0.057,0.049,0.129,-0.057,0.084,-0.043,0,0.079,-0.043,0.02
SMARCA5 (UniProt O60264),0.047,0.047,0.043,0.059,-0.064,-0.049,0.073,-0.144,-0.017,0.004,-0.004,-0.073,0.273,0.161,0.025,-0.045,0.154,0.127,-0.052,-0.012
STAM2 (UniProt O75886),-0.006,0.059,-0.018,-0.06,0.015,0.001,0.002,-0.066,-0.018,0.055,0.114,-0.008,0.041,-0.049,-0.031,-0.126,0.054,0.028,-0.022,-0.049
STK4 (UniProt Q13043),-0.031,-0.034,-0.025,0.01,-0.047,0.099,-0.007,0.015,-0.036,0.02,0.009,-0.01,0.032,0.036,0.068,0.043,-0.021,-0.004,-0.008,-0.03
STAT3 (UniProt P40763),0.063,-0.031,0.086,-0.003,0.013,0.023,0,-0.039,0.004,0.051,0.059,-0.126,0.105,-0.063,0,-0.184,0.073,0.088,-0.009,-0.03
SQSTM1 (UniProt Q13501),0.047,0.011,-0.167,0.072,-0.016,-0.136,-0.022,0.058,-0.012,-0.112,0.1,-0.149,-0.059,0.042,0,0.168,0.044,-0.027,0.008,-0.019
SLIRP (UniProt Q9GZT3),0.088,-0.429 (active),-0.054,0.041,-0.08,-0.648 (active),0.041,0.023,-0.042,-0.15,-0.046,-0.267,-0.202,0.058,0.029,0.162,-0.075,0.146,-0.045,-0.149
SUPT16H (UniProt Q9Y5B9),0.106,-0.026,0.104,-0.057,0.12,-0.036,0.062,-0.023,0.035,0.011,0.138,-0.062,0.251,-0.093,0.084,-0.024,0.234,0.248,-0.047,0.028
STXBP2 isoform 3 (UniProt Q15833),0.021,0.001,-0.043,0.043,-0.034,0.045,0.043,-0.066,0.007,-0.091,0.049,-0.301,0.022,0.039,0.019,-0.03,0.03,0.17,0.152,-0.306
SPAG9 (UniProt O60271),0.005,-0.041,-0.011,0,-0.034,-0.034,-0.01,-0.031,-0.026,0.041,0.046,-0.056,-0.002,0.065,-0.017,-0.034,0.049,0.012,0.023,-0.188
SPTBN4 (UniProt Q9H254),-0.036,-0.068,0.014,-0.237,-0.116,-0.202,-0.047,0.158,0.041,0.175,0.026,0.09,-0.024,0.098,0.007,-0.03,-0.039,-0.003,-0.03,0.06
TFR2 (UniProt Q9UP52),-0.066,0.011,-0.06,0.035,-0.04,0.011,-0.035,0.041,-0.011,0.05,0.068,-0.182,-0.001,-0.016,0.032,0.03,-0.023,-0.038,-0.019,-0.097
